Assay results taken from PubChem BioAssay (NCI).
This is part of a sample that, as a whole, favours compounds with a hit. Of some 83,000 tested, about 20% had one in any assay.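 In brief: 96-well plates, 48 h treatment, single concentration, percent growth endpoint.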 Values without a mark were called inactive. Active and inactive are the calls of the source.

tested on: OVCAR-4 ovarian; assay: NCI-60 one-dose screen, 48 h (100 = growth as untreated, 0 = no growth, -100 = all killed); settings: 10 µM unless noted
Protocol: Growth inhibition of the OVCAR-4 human tumor cell line is measured as a screen for anti-cancer activity. Cells are grown in 96 well plates and exposed to the test compound for 48 hours. Compounds are tested at a single concentration, which is 10^-5 M for most compounds. The reported endpoint is percent growth (GI% or GIPRCNT), where numbers from 0 - 100% represent growth inhibition, and numbers from -100% - 0 represent cell death. For example, a value of 40 represents 60% growth inhibition. A value of 0 means no net growth occurred over the course of the experiment. A value of -40 indicates 40% of cells at the beginning of the experiment died by the end of the experiment. A value of -100 means all cells are dead at the end of the experiment.
NCI-60 Human Tumor Cell Lines Screen was performed using the standard one-dose NCI protocol, which is described in more detail at https://dtp.cancer.gov/discovery_development/nci-60/default.htm.
Compounds with GIPRCNT values below 10 were considered active. Activity score was based on GIPRCNT using the following formula: […]
Score is 0 for GIPRCNT values of 100 or above, 50 for GIPRCNT values of 0, and 100 for GIPRCNT values of -100.

SMILES	growth
COc1ccc(C(=O)/C=C/c2ccc3ccccc3c2)cc1S(N)(=O)=O	32.5%
Cc1ccc(-c2nnc3ccc(N/N=C/c4ccccc4)nn23)cc1	69.1%
COc1ccc(CCC2c3c(cc4c(c3OC)OCO4)CCN2C)cc1 (stereo not given)	9.34% (active)
NS(=O)(=O)c1ccc(N=Nc2c(O)n(CC(=O)Nc3ccccc3)c3ccccc23)cc1	57.3%
COc1cc(CNC(=O)/C=C/c2ccc3c(c2)OCO3)ccc1OCc1cn(-c2ccc([N+](=O)[O-])cc2)nn1	75.7%
Cc1ccc([C@H]2C(C(=O)c3ccc(Cl)cc3)C3(N[C@@H]2c2ccccc2)C(=O)Nc2ccc(Cl)cc23)cc1 (stereo not given in full)	57.4%
CCCCOc1ccc(NC(=O)c2sc3nc(C)ccc3c2N)cc1	1.32% (active)
Cn1cc(-c2cc3nc(-c4cn(C)c5ncc(Br)cc45)cc(N)n3n2)c2cc(Cl)ccc21	-59.4% (active)
CC1(c2cc3cc(Br)ccc3oc2=O)NC(=O)c2c(/C=C/C(=O)OC3CC4CCC3(C)C4(C)C)cccc2N1 (stereo not given)	75.4%
COc1cc(OC)cc(C(=O)Nc2cccc(-c3cn(-c4ccc(S(N)(=O)=O)cc4)nn3)c2)c1	72%
O=c1[nH]n(C(=S)N/N=C/c2ccccc2Cl)c(=O)c2ccccc12	33%
N/C(=N\c1nc2ccccc2s1)NC(=O)Nc1ccccc1Br	-59.1% (active)
Nc1nc(-c2ccccc2)c(N=Nc2ccc(Cl)cc2[N+](=O)[O-])s1	97.2%
N/N=C(\N)c1c(N)nc(=S)[nH]c1-c1ccc(Cl)cc1Cl	105%
COc1ccc(C(=O)/C=C/c2ccc(Oc3nc(Nc4ccc(F)cc4)nc(N(C)C)n3)c(OC)c2)cc1	43.5%
CN(C)c1ccnc(CNCCSC2(c3ccc(C(F)(F)F)cc3)c3ccccc3CCc3ccccc32)c1	13.9%
CC1(C)CC[C@]2(C(=O)O)CC[C@]3(C)C(=CCC4[C@@]5(C)C[C@@H](O)[C@@H]6OC(c7ccccc7F)OC[C@@]6(C)C5CC[C@]43C)C2C1 (stereo not given in full)	30.7%
COc1cc(/C=C/C(=O)c2nnn(-c3ccc(Cl)cc3)c2C)cc(OC)c1OC	34.7%
CN1CCN(Cc2ccc(C(=O)Nc3cccc(C#Cc4cccc5[nH]nc(N)c45)c3)cc2C(F)(F)F)CC1	-60.9% (active)
COc1cc2c(c(OC)c1OC)C(=O)CC(c1cccc(NC(=O)c3cc(NC(=O)[C@H](C)N)ccc3Cl)c1)O2 (stereo not given in full)	44.4%

SMILES	growth
CN(C)CCOc1ccc(C(=O)C2[C@H](c3ccc(Cl)cc3)[C@@H](c3ccccc3)NC23C(=O)Nc2ccc(Br)cc23)cc1 (stereo not given in full)	33.9%
CC1(C)CC[C@]2(C(=O)Nc3ccccc3)CC[C@]3(C)C(=CCC4[C@@]5(C)C[C@@H](O)[C@H](O)[C@@](C)(CO)C5CC[C@]43C)C2C1 (stereo not given in full)	58.9%
Cc1cc2nc3c4ccccc4n(CCCN(C)C)c3nc2cc1C	-23.4% (active)
COc1cc(-c2cc(-c3cccc(OCC(=O)O)c3)[nH]c(=O)c2C#N)cc(OC)c1OC	98.2%
COc1ccc2c(c1)c(-c1cc3nc(-c4cn(C)c5ncc(Br)cc45)cc(N)n3n1)cn2C	17.3%
CC(=O)c1cc(C(=O)c2ccccc2)n2c1ccc1ccccc12	102%
C#CCOc1cc(N(CC)CC)ccc1C(C(=O)NC(C)(C)C)N(C(=O)C1CCc2cc(F)ccc2O1)c1ccccc1F (stereo not given)	43.4%
O=C1CC(Sc2n[nH]c(-c3ccncc3)n2)C(=O)N1c1ccc(Br)cc1 (stereo not given)	110%
CC(C)CSc1nc(NCCc2c[nH]c3ccccc23)c(C#N)c(-c2ccc(F)cc2)n1	72.8%
COc1ccc(-c2nnc3ccc(N/N=C/c4ccc(C)cc4)nn23)cc1	36.9%
C=C1CC[C@@H]2[C@]3(C)COC(c4ccccc4)O[C@@H]3CC[C@@]2(C)[C@@H]1C/C=C1/C(=O)OCC1OC(C)=O (stereo not given in full)	0.176% (active)
CCCSc1nc(Nc2ccc(S(N)(=O)=O)cc2)c(C#N)c(-c2cc(OC)c(OC)c(OC)c2)n1	27.5%
CCOC(=O)C(N=Nc1ccc(S(=O)(=O)N=C(N)N)cc1)C(C)=O (stereo not given)	105%
COc1cc(/C=C/C(=O)c2ccccc2)ccc1Oc1nc(Nc2ccc(F)cc2)nc(N(C)C)n1	27.7%
Clc1cccc(-c2ccc(OCCCN3CCN(c4ccncc4)CC3)cc2)c1	38.2%
COc1ccc(C(=O)/C=C/c2ccccc2Br)cc1S(N)(=O)=O	35.2%
CC12CC[C@@H]3[C@]4(C)COC(c5c(F)cccc5F)O[C@@H]4CC[C@@]3(C)[C@@H]1CC(C1=CCOC1=O)O2 (stereo not given in full)	70.1%
COc1ccc(-c2ccnc(SCc3cc4ccccc4[nH]c3=O)n2)cc1OC	-2.39% (active)
COc1ccc2c(c1)c(-c1cc3nc(-c4cn(C)c5ncccc45)cc(N)n3n1)cn2C	-5.11% (active)
N#Cc1c(-c2ccc(Cl)cc2)nc2n[nH]c(-c3ccc(Cl)cc3)c2c1-c1ccc(C(F)(F)F)cc1	2.98% (active)
